The source made the active and inactive calls.

Experiment [1] relates to Plasmodium falciparum Sir2 (PF13_0152, Sir2A). Nature of the experiment: Plasmodium falciparum Sir2A binding compounds – biochemical, small-molecule microarray, 635 nm fluorescence, primary screen (AID 1098).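 Note: score merges spot fluorescence intensity with its signal-to-noise ratio.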 The settings on record: fluorescence 635 nm, higher = more signal.
The nature of experiment [2]: probe aDKK1 binding to arrayed compounds – biochemical, biotinylated probe, 635/667 nm fluorescence, primary screen (AID 1099).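 Note: score merges 667nm spot fluorescence with signal to noise across triplicate slides.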 The settings on record: small-molecule microarray, higher = more signal.
Experiment [3] can be described thus: probe aCHRDL2 binding to arrayed compounds – biochemical, biotinylated probe, 635/667 nm fluorescence, primary screen (AID 1100). The settings on record: small-molecule microarray, higher = more signal.
The nature of experiment [4]: change in splice reporter luminescence, either direction, cell-based, HEK293, spliceosome inhibition project, primary screen (AID 1101).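 Note: HEK293 cells carrying a splicing-competent luciferase reporter gene; test concentration not given here.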 The settings on record: HEK293 splicing luciferase reporter, 24 h, higher = more signal, called active from +8 up or from −8 down. Background: A reporter such as luciferase makes a cellular process visible.
Experiment [5] concerns the target Fibroblast growth factor 10 (Homo sapiens) (UniProt O15520). Nature of the experiment: compounds binding fibroblast growth factor 10 – biochemical, small-molecule microarray, 635 nm fluorescence, primary screen (AID 1102). The settings on record: FGF10 binding, fluorescence 635 nm, higher = more signal.
Experiment [6] concerns glycogen synthase kinase-3 (GSK3A per assay name; protocol says GSK3B). Description: compounds binding glycogen synthase kinase-3 – biochemical, small-molecule microarray, 635 nm fluorescence, GSK3A, primary screen (AID 1103). Note: the record names both GSK3A and GSK3B. The settings on record: fluorescence 635 nm, higher = more signal.
Experiment [7] addresses Epidermal growth factor receptor (Homo sapiens) (UniProt P00533). Description: compounds binding epidermal growth factor receptor – biochemical, small-molecule microarray, 635 nm fluorescence, primary screen (AID 1104).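 Note: score merges 667 nm emission intensity with spot signal to noise over triplicate slides.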 As to conditions: EGFR binding, higher = more signal.
The target in experiment [8] is Follistatin-related protein 3 (Homo sapiens) (UniProt O95633). Description: compounds binding follistatin-related protein 3 – biochemical, small-molecule microarray, 635 nm fluorescence, primary screen (AID 1105).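 Note: score merges emission near 667 nm and signal to noise per printed spot across three slides.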 As to conditions: FSTL3 binding, higher = more signal.
In experiment [9] the target is Dickkopf-related protein 1 (Homo sapiens) (UniProt O94907). Description: small molecules binding DKK1 protein – biochemical, small-molecule microarray, 635 nm fluorescence scan, primary screen (AID 1106).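 Note: score merges emission near 667 nm with signal to noise over three replicate slides.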 As to conditions: higher = more signal.
The subject of experiment [10] is Inhibin beta A chain (activin A). Description: small molecules binding activin A – biochemical, small-molecule microarray, 635 nm fluorescence scan, primary screen (AID 1107).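 Note: mouse activin A protein probed at 4.33 µg/mL on printed slides; score merges bound-protein fluorescence near 667 nm with spot signal-to-noise.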 As to conditions: INHBA, higher = more signal.
Experiment [11] has as its system Human papillomavirus type 1a protein E7 (residues 44-93). Nature of the experiment: small molecules binding HPV E7 44-93 – biochemical, small-molecule microarray, residues 44-93, 635 nm fluorescence, primary screen (AID 1108).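 Note: E7 fragment applied at 1 µg/mL in TBST for 1 h at 4 C; score combines spot fluorescence with its signal to noise ratio.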 As to conditions: fluorescence 635 nm, higher = more signal.
Experiment [12] is described as follows: hepatitis C replication reporter changes, two-sided – Huh7 cells, luciferase reporter, HCV replication inhibitor project, primary screen (AID 1109).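 Note: huh7 hepatoma cells harbouring a luciferase neomycin HCV replicon reporter; luciferase luminescence as measure of HCV replicon replication; test concentration not given here.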 As to conditions: Huh7 HCV replicon luciferase reporter, 48 h; higher = more signal.
For experiment [13], the target named is Left-right determination factor 2 (Homo sapiens) (UniProt O00292). Nature of the experiment: small molecules binding LEFTY2 protein – biochemical, small-molecule microarray, 635 nm fluorescence scan, primary screen (AID 1110). The settings on record: higher = more signal.
In experiment [14] the target is Calmodulin-1 (Homo sapiens) (UniProt P0DP23). Nature of the experiment: small molecules binding calmodulin-1 with EGTA – biochemical, small-molecule microarray, Cy5-labelled CALM1, profiling panel (AID 1111).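 Note: labelled calmodulin applied in Tris saline Tween buffer holding calcium plus EGTA and DTT.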 As to conditions: Cy5-CALM1 binding fluorescence, higher = more signal.
Experiment [15] shares this target. Description: small molecules binding Ca-loaded calmodulin-1 – biochemical, small-molecule microarray, Cy5-labelled CALM1, plus calcium, artefact control for SMM control-protein annotation, profiling panel (AID 1112).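 Note: score merges spot fluorescence with signal to noise from triplicate slides.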 The settings on record: Cy5-CALM1 binding fluorescence, higher = more signal.
Experiment [16] can be described thus: probe aWnt5a binding to arrayed compounds – biochemical, biotinylated probe, 635/667 nm fluorescence, primary screen (AID 1113).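 Note: score merges 667 nm fluorescence intensity with signal-to-noise per printed feature.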 The settings on record: small-molecule microarray, higher = more signal.
The nature of experiment [17]: probe aShh binding to arrayed compounds – biochemical, biotinylated probe, 635/667 nm fluorescence, primary screen (AID 1114).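 Note: probe is biotin-labelled aShh protein from a stem cell growth factor screen; measures binding of labelled protein to compounds printed on the slide; score merges feature fluorescence at 667 nm with signal-to-noise.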 As to conditions: small-molecule microarray, higher = more signal.
Experiment [18] is described as follows: probe aNog binding to arrayed compounds – biochemical, biotinylated probe, 635/667 nm fluorescence, primary screen (AID 1115).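 Note: probe is biotinylated aNog protein used at 0.15 µg/mL for 1 h at 4 C; z-score combines 667 nm fluorescence of each spot with its signal to noise.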 As to conditions: small-molecule microarray, higher = more signal.
For experiment [19], the target named is Torsin-1A-interacting protein 1 (Homo sapiens) (UniProt Q5JTV8). Description: compound microarray binding of lysate hLAP1 – cell lysate, small-molecule microarray, COS7 lysate, 635/667 nm fluorescence, primary screen (AID 1116). The settings on record: 635 nm fluorescence, higher = more signal.
For experiment [20], the target named is Alpha-bungarotoxin (Bungarus multicinctus) (UniProt P60615). Nature of the experiment: compounds binding labelled alpha-BTX control protein – biochemical, small-molecule microarray, Alexa647 label, 635/667 nm fluorescence, artefact control for SMM control protein annotation, profiling panel (AID 1117). As to conditions: alpha-BTX-A647 binding fluorescence, higher = more signal.
Sequence of Alpha-bungarotoxin (Bungarus multicinctus) (P60615 whole entry, looked up): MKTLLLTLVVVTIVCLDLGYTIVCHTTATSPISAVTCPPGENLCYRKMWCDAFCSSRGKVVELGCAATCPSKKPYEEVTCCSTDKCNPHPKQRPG

Sequence of Epidermal growth factor receptor (Homo sapiens) (P00533 whole entry, looked up): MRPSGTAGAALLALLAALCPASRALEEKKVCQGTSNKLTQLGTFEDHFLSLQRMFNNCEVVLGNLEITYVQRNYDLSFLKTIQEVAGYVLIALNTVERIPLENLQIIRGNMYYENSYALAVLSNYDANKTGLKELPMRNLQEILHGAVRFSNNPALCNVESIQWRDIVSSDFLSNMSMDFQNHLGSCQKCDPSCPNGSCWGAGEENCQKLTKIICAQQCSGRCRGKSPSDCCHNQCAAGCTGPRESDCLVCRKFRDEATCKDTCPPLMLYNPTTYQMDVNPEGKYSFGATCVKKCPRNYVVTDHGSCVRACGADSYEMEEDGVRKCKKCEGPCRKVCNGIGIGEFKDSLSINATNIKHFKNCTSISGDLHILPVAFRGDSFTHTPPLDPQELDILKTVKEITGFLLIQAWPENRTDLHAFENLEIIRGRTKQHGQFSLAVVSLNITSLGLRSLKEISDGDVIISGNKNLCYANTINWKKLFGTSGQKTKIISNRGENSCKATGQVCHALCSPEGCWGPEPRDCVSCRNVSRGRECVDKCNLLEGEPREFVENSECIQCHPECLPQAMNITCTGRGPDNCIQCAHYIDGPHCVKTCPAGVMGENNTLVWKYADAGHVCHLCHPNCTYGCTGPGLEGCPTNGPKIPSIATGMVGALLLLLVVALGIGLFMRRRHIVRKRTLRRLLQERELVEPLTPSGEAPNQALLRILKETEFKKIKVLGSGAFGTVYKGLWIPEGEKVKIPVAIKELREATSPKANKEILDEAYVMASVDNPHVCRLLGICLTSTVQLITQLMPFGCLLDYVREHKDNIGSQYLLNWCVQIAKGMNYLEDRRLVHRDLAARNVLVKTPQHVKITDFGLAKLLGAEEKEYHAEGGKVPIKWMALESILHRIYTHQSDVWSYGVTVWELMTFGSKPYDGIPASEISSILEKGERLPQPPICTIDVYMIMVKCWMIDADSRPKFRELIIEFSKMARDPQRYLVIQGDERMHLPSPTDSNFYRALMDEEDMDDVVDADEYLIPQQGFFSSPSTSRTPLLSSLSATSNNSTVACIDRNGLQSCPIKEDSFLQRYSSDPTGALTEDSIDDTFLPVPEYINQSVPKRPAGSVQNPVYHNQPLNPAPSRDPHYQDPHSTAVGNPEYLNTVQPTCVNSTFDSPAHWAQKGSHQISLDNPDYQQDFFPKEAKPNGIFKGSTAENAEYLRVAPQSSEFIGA
Sequence of Follistatin-related protein 3 (Homo sapiens) (O95633 whole entry, looked up): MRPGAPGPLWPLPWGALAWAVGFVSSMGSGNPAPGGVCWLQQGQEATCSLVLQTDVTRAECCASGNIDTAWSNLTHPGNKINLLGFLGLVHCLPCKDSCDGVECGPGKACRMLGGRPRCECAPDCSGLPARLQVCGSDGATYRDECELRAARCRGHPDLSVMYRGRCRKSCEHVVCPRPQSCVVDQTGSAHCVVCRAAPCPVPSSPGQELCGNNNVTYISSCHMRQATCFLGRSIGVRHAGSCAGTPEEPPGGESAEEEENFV
Sequence of Left-right determination factor 2 (Homo sapiens) (O00292 whole entry, looked up): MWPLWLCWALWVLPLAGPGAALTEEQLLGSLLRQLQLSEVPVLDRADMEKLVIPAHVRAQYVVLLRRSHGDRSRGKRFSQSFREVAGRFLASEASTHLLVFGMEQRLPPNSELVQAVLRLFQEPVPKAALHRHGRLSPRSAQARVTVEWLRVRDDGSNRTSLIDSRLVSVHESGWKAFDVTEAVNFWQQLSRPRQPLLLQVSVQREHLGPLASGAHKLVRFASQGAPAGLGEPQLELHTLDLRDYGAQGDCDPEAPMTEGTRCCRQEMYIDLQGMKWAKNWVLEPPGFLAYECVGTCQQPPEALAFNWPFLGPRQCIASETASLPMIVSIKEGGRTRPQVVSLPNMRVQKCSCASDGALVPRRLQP
Sequence of Torsin-1A-interacting protein 1 (Homo sapiens) (Q5JTV8 whole entry, looked up): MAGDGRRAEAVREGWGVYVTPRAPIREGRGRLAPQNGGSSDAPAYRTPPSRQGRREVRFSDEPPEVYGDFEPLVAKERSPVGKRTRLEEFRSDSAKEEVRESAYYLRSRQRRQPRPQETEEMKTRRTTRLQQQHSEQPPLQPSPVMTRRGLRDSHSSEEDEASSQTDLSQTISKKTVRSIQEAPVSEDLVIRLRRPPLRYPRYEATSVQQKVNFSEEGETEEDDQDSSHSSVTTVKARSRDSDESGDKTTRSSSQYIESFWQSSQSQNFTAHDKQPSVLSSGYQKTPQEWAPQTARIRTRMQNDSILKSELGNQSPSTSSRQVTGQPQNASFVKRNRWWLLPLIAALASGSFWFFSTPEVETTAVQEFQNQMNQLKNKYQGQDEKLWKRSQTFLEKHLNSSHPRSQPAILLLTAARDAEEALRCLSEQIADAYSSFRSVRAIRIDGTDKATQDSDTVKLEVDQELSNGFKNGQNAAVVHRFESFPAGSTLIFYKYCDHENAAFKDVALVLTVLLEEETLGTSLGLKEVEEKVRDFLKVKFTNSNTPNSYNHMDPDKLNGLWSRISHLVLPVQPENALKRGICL
Sequence of Dickkopf-related protein 1 (Homo sapiens) (O94907 whole entry, looked up): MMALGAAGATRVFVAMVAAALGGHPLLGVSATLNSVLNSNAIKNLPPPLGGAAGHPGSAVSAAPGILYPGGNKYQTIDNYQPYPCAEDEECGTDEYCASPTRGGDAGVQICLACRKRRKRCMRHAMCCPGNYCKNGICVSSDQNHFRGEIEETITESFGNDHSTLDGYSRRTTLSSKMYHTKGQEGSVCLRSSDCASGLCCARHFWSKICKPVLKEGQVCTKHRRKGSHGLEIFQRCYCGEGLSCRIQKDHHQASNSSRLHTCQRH
Sequence of Fibroblast growth factor 10 (Homo sapiens) (O15520 whole entry, looked up): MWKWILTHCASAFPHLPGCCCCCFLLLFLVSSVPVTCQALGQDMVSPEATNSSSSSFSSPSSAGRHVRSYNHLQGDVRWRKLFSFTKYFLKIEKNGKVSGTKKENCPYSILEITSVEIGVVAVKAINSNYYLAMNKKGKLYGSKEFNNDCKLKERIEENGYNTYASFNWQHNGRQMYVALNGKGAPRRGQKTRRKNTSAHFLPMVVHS

Turning to `OCC1CC(c2ccccc2)=NO1` (stereo not given), the composite z-score in experiment [1] is 0.0686; in [2], -0.217; in [3], -0.354; in experiment [5] it was 0.0912; in [6], 0.0016; in experiment [7] it was 0.37. The composite z-score in experiment [8] is -0.0588; in experiment [9], 0.473; in experiment [10], 0.685; in [11], -1.07; in experiment [13], 0.43; in experiment [14], -0.759. Also, the composite z-score in [15] is -0.445; in [16], -0.0084; in experiment [17] it was -0.248; in [18], 0.21; in [19], 0.19; in experiment [20], -0.0251. In addition, the values for the z-score in experiment [4] and in experiment [12] were -0.0813 (inactive) and 0.381, respectively.

As to `CCOC(=O)C[C@H]1[C@H](OC(=O)Cc2ccc3c(c2)OCO3)[C@@H](NC(=O)Cc2ccc(OC)cc2)c2cc(OCCCO)ccc2N1C(=O)c1ccc2ccccc2n1`, the composite z-score is 0.0382 in experiment [1]; -0.189 in experiment [2]; -0.265 in experiment [3]; 0.355 in experiment [5]; 0.415 in experiment [6]; 0.516 in [7]. In addition, the composite z-score in experiment [8] is -0.114; in experiment [9], 0.567; in experiment [10], 0.825; in [11], 0.189; in experiment [13], 0.155; in experiment [14] it was -0.22. In addition, the composite z-score was -0.0545 in experiment [15]; -0.0792 in [16]; 0.23 in [17]; -0.134 in experiment [18]; 0.526 in [19]; 0.424 in [20]. The z-score was -0.95 (inactive) in experiment [4] and -0.763 in experiment [12].

With `COc1ccc(NC(=O)O[C@H]2[C@H](OC(=O)Nc3ccccc3)[C@@H](OC(=O)Nc3ccccc3)[C@@H](OC)O[C@@H]2CO)cc1`, the composite z-score stood at 1.55 in [1]; 0.25 in experiment [2]; 0.39 in experiment [3]; 1.5 in experiment [5]; 1.31 in experiment [6]; 0.0729 in experiment [7]. The composite z-score in experiment [8] is 0.83; in experiment [9] it was 0.396; in [10], 0.385; in [11], 1.28; in [13] it was 0.298; in experiment [14], 1.41. Besides, the composite z-score was -0.298 in experiment [15]; 0.107 in experiment [16]; -0.0813 in [17]; 0.564 in experiment [18]; 1.25 in experiment [19]; 0.577 in experiment [20]. The z-score was -1.67 (inactive) in [4] and -3.04 in experiment [12].

In the case of `COc1ccc(-c2cc3c(c(CCc4ccccc4)n2)[Si](C(C)C)(C(C)C)OC3)cn1`, the composite z-score in [1] is -0.311; in experiment [2], -0.128; in experiment [3] it was -0.185; in [5] it was -0.121; in experiment [6], -0.926; in experiment [7], 0.168. Further, the composite z-score in [8] was 0.282; in experiment [9], 0.0275; in [10], 0.529; in experiment [11] it was -0.681; in experiment [13], 0.209; in experiment [14] it was -0.113. The composite z-score was 0.151 in [15]; -0.15 in experiment [16]; -0.147 in [17]; -0.115 in [18]; -0.0389 in [19]; 0.104 in experiment [20]. The z-score in experiment [4] was -0.0496 (inactive); in [12] it was -0.42.

With `CC(C)(C)OC(=O)CC[C@@]1(C(=O)NCc2ccccc2)N=C(c2ccc(OCCCO)cc2)O[C@@H]1c1ccccc1N=[N+]=[N-]`, the composite z-score in [1] was 0.71; in experiment [2], 1.03; in [3], 1.29; in experiment [5], 1.39; in [6], 1.18; in experiment [7], 0.373. The composite z-score was found to be 1.26 in experiment [8]; 0.0295 in [9]; 0.795 in [10]; 0.912 in experiment [11]; 0.529 in experiment [13]; 1.15 in experiment [14]. For the same compound, the composite z-score was determined as 0.493 in [15]; 0.112 in experiment [16]; 0.232 in experiment [17]; 1.9 in experiment [18]; 0.899 in experiment [19]; 2.1 in experiment [20]. The z-score in experiment [4] is -1.18 (inactive); in experiment [12] it was -0.339.

`C=CCC(OC(C)=O)[C@@H]1[C@@H](N(Cc2ccc(-c3cccc(C(F)(F)F)c3)o2)C(=O)c2ccc(-c3ccccc3)cc2)c2cc(OCCCO)ccc2N1C(=O)c1ccc2ccccc2n1` (stereo not given in full): the composite z-score in [1] was -0.219; in [2], 0.148; in [3], 0.202; in experiment [5], 0.129; in experiment [6], -0.587; in [7] it was -0.049. Besides, the composite z-score in experiment [8] was 0.472; in experiment [9] it was -0.0126; in [10], 1.28; in experiment [11], -0.252; in experiment [13], -0.122; in experiment [14], -0.227. Also, the composite z-score in experiment [15] was 0.623; in experiment [16], 0.0437; in experiment [17] it was 0.112; in experiment [18], -0.139; in experiment [19] it was -0.2; in [20] it was -0.386. Further, the z-score in experiment [4] was 0.39 (inactive); in experiment [12], 0.177.

The values are drawn from PubChem BioAssay.
